Reference: the supplement of paper PMC6555819

Legend:
Assay in all cases: PBM binding z-score (relative to random genomic background probes); higher = stronger binding; sequences stand for … in GC…GCGATTGACAGCGTAGAATGAAGG
[1] = system: PPARg:RXRa DBDmut IVT, anti-RXR (DBD mutation: RXRa K156A/R161A, NR concentration 270 nM, RXRa partner concentration 90 nM)
Procedure, shortened: (§1)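 Scanned fluorescence from custom Agilent 4×180K protein-binding microarrays was regression-normalized. Binding z-scores use random background probes as reference. Ligand-free nuclear receptor dimers were incubated on the arrays for 1 h and detected with antibodies against each partner (one per run).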

[2] = system: PPARg:RXRa IVT, anti-PPARg (NR concentration 270 nM, RXRa partner concentration 90 nM)
Procedure, shortened: as §1

[3] = system: PPARg DBDmut:RXRa IVT, anti-PPARg (DBD mutation: PPARg1 K132A/R137A, NR concentration 270 nM, RXRa partner concentration 90 nM)
Procedure, shortened: as §1

[4] = system: PPARg DBDmut IVT, anti-PPARg (DBD mutation: PPARg1 K132A/R137A, NR concentration 270 nM)
Procedure, shortened: as §1

[5] = system: PPARg homodimer (NR concentration 180 nM)
Procedure, shortened: as §1

[6] = system: PXR:RXRa (NR concentration 270 nM, RXRa partner concentration 90 nM)
Procedure, shortened: as §1

[7] = system: PXR homodimer (NR concentration 270 nM)
Procedure, shortened: as §1

[8] = system: RARa:RXR (NR concentration 270 nM, RXRa partner concentration 90 nM)
Procedure, shortened: as §1

[9] = system: RARa homodimer (NR concentration 270 nM)
Procedure, shortened: as §1

[10] = system: RARb:RXRa (NR concentration 270 nM, RXRa partner concentration 90 nM)
Procedure, shortened: as §1

Sequence | PBM binding z-score [1] | PBM binding z-score [2] | PBM binding z-score [3] | PBM binding z-score [4] | PBM binding z-score [5] | PBM binding z-score [6] | PBM binding z-score [7] | PBM binding z-score [8] | PBM binding z-score [9] | PBM binding z-score [10]
ACAGACAGGTGAGTGAAGGTAACTCATCTGGACG | 0.0887 | 0.393 | 0.131 | -0.119 | -1.01 | -0.3 | -0.565 | 0.0538 | -0.677 | 0.49
ATATGTAGGTTAAGGGACATTCAGGTTGGTTCGC | 6.93 | 6.99 | 1.67 | 1.87 | 1.9 | 0.934 | 0.687 | 1.15 | 1.63 | 1.57
ATACCAAGGTGATCGTGAGGTCGTTGGTACTAAC | 0.259 | 1.28 | -0.235 | -0.0791 | 0.658 | 2.89 | 0.856 | 2.43 | -0.116 | 1.43
CCGACTTGGGCATAAGGTTACCATAAGCCAGCCC | -0.117 | -0.425 | -0.991 | -1.38 | 0.34 | 0.211 | -0.364 | 0.822 | -0.32 | 0.922
ATCTCTAGGTAACCAAGTTCAGTGAGTGCCGAAC | 3.88 | 2.77 | 0.349 | 0.828 | 0.761 | 2.12 | 3.09 | 0.548 | 0.845 | 1.21
ATCGAAAGGTCGAAGTGAGTATAGAGAAAGGGAA | 0.215 | 1.01 | 1.1 | 1.1 | 1.21 | 2.16 | 0.245 | 2.76 | 1.12 | 3.55
CAGCCTATGTCAGGGCCAGTATAGGAGGAACGTT | -0.717 | -0.807 | -1.25 | -0.192 | -0.0188 | -0.63 | -0.46 | -0.507 | -0.292 | 0.105
TCTGCTAGGTCAGTTCGTCAGCTAACGAGCTGCC | 2.26 | 2.31 | 1.01 | 0.64 | -0.455 | 0.229 | -1.06 | 0.273 | -1.33 | 3.01
ACTATTAGTTGAGACGACGGCAACCGATAGGTTG | -0.317 | -0.0579 | 0.669 | 0.567 | 0.0844 | -0.384 | -0.0364 | -0.302 | 0.521 | -0.0586
AACACAGGGTCATCGTAGGCCAGAGTACGCACAG | 2.2 | 3.46 | 1.2 | 0.514 | 2.34 | 4.91 | 0.707 | 4.91 | 0.823 | 4.3
CCAGACAGTTGAAAGGTAACTCAGTCTGGTACGC | 0.0148 | 0.0044 | -0.176 | -0.589 | 0.762 | 0.219 | 0.144 | 0.485 | 0.568 | 0.56
TGAATGAGGTTATAAGATCTGGGAACGTTGCAAA | 1.24 | 1.57 | 0.727 | -0.0307 | 0.305 | 0.714 | -0.0184 | 1.12 | 0.0804 | 1.07
CCTACAGGGCCATCAGGTCATTGATATCAACGTT | 0.49 | 1.32 | -0.452 | -0.51 | 1.27 | 1.71 | 0.581 | 1.89 | 0.0859 | 2.38
GATACAGGGTCAGCTAGAGGCCAAAGTATGGAAA | 1.15 | 2.73 | 0.457 | 0.0688 | 3.56 | 4.24 | 0.247 | 5.28 | 0.349 | 4.25
GTACCAAGGTGAATAGGTAGTTGATGAGTAGGCG | 1.51 | 1.76 | 0.536 | 0.507 | 0.398 | -0.196 | -0.0218 | 0.256 | 0.745 | 1.1
GCATATAGGTAATACGAGGTGAAAGTCCGATTGT | 4.42 | 3.44 | 0.607 | 1.33 | 0.669 | 0.96 | 0.299 | 1.27 | 0.304 | 0.336
ACTAGCAGGCTAAGTTTGGGTCACTCAAACAAAG | 0.316 | 0.557 | -0.411 | -0.519 | -0.136 | 0.49 | -0.438 | 1.31 | -0.552 | 1.17
GTACCAAGGCGAATAGGTCGTTGATGAGTAGGCG | -0.264 | -0.208 | -0.611 | -1.17 | -0.305 | -0.106 | -0.0295 | 0.507 | -0.623 | 0.291
AGAACGAGGGCAATGAGTTGATAGCCCGGGTGGC | 3.22 | 2.62 | 0.0916 | -0.0623 | 0.48 | 1.43 | 5.33 | 0.0801 | -0.603 | 2.13
CCTCGGAGGACAACAGGAGGTCAGAGCCGCCAGA | -0.218 | 0.369 | -1.41 | -1.45 | 1.21 | 1.72 | 0.183 | 1.99 | -0.021 | 2.92
GCTTGTAGATCAAGGTTCAGAAAGACTAAGCTAA | 1.07 | 1.53 | 0.321 | -0.08 | -0.171 | 0.124 | -0.087 | 0.533 | -0.997 | 0.339
GGAACTAGGGCATTCGAGTTGATAGCATGGCGAT | 7.47 | 7.05 | 0.246 | 1.27 | 0.796 | 1.44 | -0.109 | 0.587 | -0.515 | 0.965
ATCTCTAGGTAACCGAGTTCAGTGAATGCCGAAC | 3.51 | 2.9 | 0.719 | 0.977 | 0.0322 | 2.93 | 2.94 | 1.04 | 0.216 | 0.826
CGAACGAGGGCATGAGTCGATAGCAAATGCCGAT | 2.97 | 1.89 | -0.75 | -0.876 | 0.211 | 0.0627 | -0.737 | 0.1 | -0.456 | 1.81
